This is an account of results in PubChem BioAssay AID1845 (The Scripps Research Institute Molecular Screening Center, 2009).

The campaign covered roughly 290,000 compounds. About 490 (0.17%) were called active. The full list was thinned out, with actives kept by preference. Unmarked numbers belong to inactive results. Cut-off read from the data, not from the text of the source: active = inhibition above about 37%; inactive = the rest.

The nature of the assay: compounds displacing fluorescent DNA intercalator, primary screen, artefact control for HCV NS3 helicase inhibitor project, biochemical, FID fluorescence (AID 1845).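 Note: 0% = vehicle and 100% = reference compound; higher means more ethidium bromide displaced from hairpin DNA.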 The settings on record: DNA fluorescent intercalator displacement, at 7.9 µM, active compounds read high.
Take `c1ccc(C2NCc3ccccc3-n3cccc32)cc1` (stereo not given): the inhibition was 9.21%.

As to `CN1CCN(c2cc(N3CCNCC3)ccc2[N+](=O)[O-])CC1`, the inhibition is 14.7%.

`Cn1c(O)c(C(=Nc2ccc(F)cc2)c2ccccc2)c(=O)n(C)c1=O`: the inhibition is 1.2%.

In the case of `Cn1c(C(=O)N2CCC(C(=O)N3CCC4(CC3)OCCO4)CC2)cc2sccc21`, the inhibition is -30.4%.

For `O=C(Cc1ccc(Cl)cc1)NCCN1CCN(C(=O)Cc2ccc(Cl)cc2)CC1`, the inhibition was -26%.

Take `O=C(C1CC(=O)N(C2CCCC2)C1)N1CCC2(CC1)OCCO2` (stereo not given): the inhibition is -1.99%.

On to `CCOC(=O)C1(Cc2ccc(Cl)cc2)CCN(C(C)CCn2cccn2)CC1` (stereo not given), for which the inhibition was 37.1% (active).

On to `COc1cccc(-c2nc3ccc(N4CCN(C)CC4)cc3[nH]2)c1`, for which the inhibition is 40.7% (active).

Consider `CCOC(=O)C1(CCc2ccccc2)CCN(Cc2ccco2)CC1`, for which the inhibition was 5.09%.

For `Cc1nc2ccc(N3CCN(C)CC3)cc2nc1C`, the inhibition is 7.94%.

A word on the inhibition: it is the relative decrease from the control value, in per cent.
